Screen size: about 5,500 compounds; about 2,000 (36%) were called active. Roughly 18% stayed inconclusive and do not appear here. Cut-off read from the data, not from the text of the source: active = normalized growth mostly below about 0.91 (no sharp cut-off); inconclusive = no clear call, values can overlap the other calls; inactive = mostly above about 0.92. This is one part of the list.
Test: chemical genetic growth profiling, strain panel (AID 1159580);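 note: tested at 20 µM; growth read once vehicle control cultures reached saturation at 30 °C; 1 = growth at the plate median or of vehicle wells; lower values mean less growth of the strain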
Conditions: S. cerevisiae deletion strains, growth OD

Measured: normalized growth

COc1cc2c(cc1OC)C1C(=O)c3ccc4c(c3OC1CO2)CCC(C)(C)O4 (stereo not drawn)
inactive: locus YBR021W, strain FUR4, active compounds read low 0.985 | locus YBR229C, strain ROT2, active compounds read low 1 | locus YCL029C, strain bik1, active compounds read low 1.04 | locus YDL035C, strain GPR1, active compounds read low 1.01 | locus YDL074C, strain BRE1, active compounds read low 0.993 | locus YDL101C, strain DUN1, active compounds read low 0.997 | locus YDL185W, strain tfp1, active compounds read low 1.03 | locus YDL192W, strain arf1, active compounds read low 1.01 | locus YDR101C, strain arx1, active compounds read low 0.997 | locus YDR162C, strain NBP2, active compounds read low 1.03 | locus YDR318W, strain mcm21, active compounds read low 1.01 | locus YDR388W, active compounds read low 1 | locus YDR502C, strain sam2, active compounds read low 1.02 | locus YEL061C, strain CIN8, active compounds read low 1 | locus YER110C, active compounds read low 1.02 | locus YER155C, strain BEM2, active compounds read low 0.996 | locus YER167W, strain BCK2, active compounds read low 0.999 | locus YGL078C, strain dbp3, active compounds read low 1.03 | locus YGL086W, strain mad1, active compounds read low 1.02 | locus YGL248W, strain PDE1, active compounds read low 0.99 | locus YGR078C, strain PAC10, active compounds read low 0.996 | locus YGR135W, strain pre9, active compounds read low 1.02 | locus YGR252W, strain gcn5, active compounds read low 0.957 | locus YHR030C, strain SLT2, active compounds read low 1.01 | locus YHR079C, strain IRE1 (second series), active compounds read low 1 | locus YHR094C, strain hxt1, active compounds read low 1.02 | locus YHR129C, strain ARP1, active compounds read low 1.01 | locus YHR200W, strain rpn10, active compounds read low 1 | locus YIL066C, strain RNR3, active compounds read low 1 | locus YIL073C, strain SPO22, active compounds read low 1.02 | locus YIL125W, strain kgd1, active compounds read low 1.02 | locus YIR030C, strain dcg1, active compounds read low 1 | locus YJL095W, strain BCK1, active compounds read low 1.01 | locus YJL134W, strain LCB3, active compounds read low 0.996 | locus YJL168C, strain set2, active compounds read low 1 | locus YJL187C, strain SWE1 (second series), active compounds read low 0.999 | locus YJR043C, strain POL32, active compounds read low 1.01 | locus YKL009W, strain mrt4, active compounds read low 1.03 | locus YKL068W, active compounds read low 1 | locus YKL085W, strain MDH1 (second series), active compounds read low 1.01 | locus YKL085W, strain MDH1, active compounds read low 1.01 | locus YKR001C, strain vps1, active compounds read low 0.994 | locus YLR039C, strain RIC1, active compounds read low 1.01 | locus YLR058C, strain SHM2, active compounds read low 0.999 | locus YLR102C, strain apc9, active compounds read low 1.01 | locus YLR262C, strain YPT6, active compounds read low 1.04 | locus YLR268W, strain sec22, active compounds read low 1.02 | locus YLR330W, strain CHS5, active compounds read low 1.01 | locus YLR342W, strain FKS1 (second series), active compounds read low 1 | locus YLR371W, strain rom2, active compounds read low 1.01 | locus YLR418C, strain cdc73, active compounds read low 1 | locus YML016C, strain PPZ1, active compounds read low 1 | locus YML032C, strain rad52, active compounds read low 1.02 | locus YML124C, strain tub3, active compounds read low 1 | locus YMR078C, strain ctf18, active compounds read low 0.997 | locus YMR223W, strain ubp8, active compounds read low 0.999 | locus YMR263W, strain SAP30, active compounds read low 0.998 | locus YMR307W, strain GAS1, active compounds read low 1 | locus YNL067W, strain RPL9B, active compounds read low 0.993 | locus YNL128W, strain TEP1, active compounds read low 1.03 | locus YNL153C, strain GIM3, active compounds read low 1.02 | locus YNL233W, strain BNI4, active compounds read low 0.982 | locus YNL250W, strain rad50, active compounds read low 1.02 | locus YNL271C, strain bni1, active compounds read low 1.03 | locus YNL298W, strain CLA4, active compounds read low 1.01 | locus YNL307C, strain MCK1, active compounds read low 1 | locus YNL322C, strain KRE1, active compounds read low 1 | locus YNR052C, strain pop2, active compounds read low 1.02 | locus YOL006C, strain TOP1, active compounds read low 0.984 | locus YOL012C, strain htz1 1.01 | locus YOL147C, strain pex11, active compounds read low 1 | locus YOR061W, strain CKA2, active compounds read low 1.01 | locus YOR069W, strain VPS5, active compounds read low 1 | locus YOR136W, strain idh2, active compounds read low 1.02 | locus YOR144C, strain elg1, active compounds read low 1.01 | locus YOR184W, strain ser1, active compounds read low 1.02 | locus YOR316C, strain cot1, active compounds read low 1.01 | locus YPL241C, strain CIN2, active compounds read low 0.993 | locus YPR119W, strain clb2, active compounds read low 1.02 | locus YPR141C, strain kar3, active compounds read low 1.01 | locus YPR163C, strain tif3, active compounds read low 1.01 | locus YPR167C, strain met16, active compounds read low 1 | strain wtn01, active compounds read low 1.02

Source: PubChem BioAssay AID1159580 (chemical genetic matrix, 2015)
